Screening data deposited in PubChem BioAssay by National Center for Advancing Translational Sciences (NCATS).
Only some compounds are listed: those with a hit (about 6% of all), similar ones and a draw of the others.
PLK1 PBD inh: qHTS for Inhibitors of PLK1-PDB (polo-like kinase 1 - polo-box domain): Primary Screen; 2.8% of 360,000 active; Plk1 PBD binding of FITC phosphopeptide, fluorescence polarization; Potency, µM, for the others: max response, negative = inhibition, actives largely listed as inhibitors; Serine/threonine-protein kinase PLK1 (Homo sapiens), P53350; further: series mostly up to about 57 µM; nearly all actives have a fitted effect of over 65% in size
Tau fluor cs: Counterscreen qHTS for Inhibitors of Tau Fibril Formation, Fluorescence Polarization | Potency, µM (titrated, usually from 57.7 µM), inactives show top-dose activity change, negative = decrease | 0.93% of 280,000 active | tau K18 P301L Alexa594 fluorescence, heparin fibrillization | AID 1463, 2008; further: nearly all actives have a fitted effect of over 55% in size
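Human K18 P301L tau (15 uM unlabeled plus 0.24 uM Alexa 594-labeled, final) in 100 mM sodium acetate pH 7 was mixed with compound and 20 uM heparin and incubated 6 hr at 37 C.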
VDR inhibitor: Inhibitors of the vitamin D receptor (VDR): qHTS. VDR-SRC2-3 peptide fluorescence polarization, 2 h. Potency, µM, for inactives: max response, negative = inhibition, hits mostly inhibitors. 0.93% of 400,000 active
Target sequence (P11473 whole entry, looked up): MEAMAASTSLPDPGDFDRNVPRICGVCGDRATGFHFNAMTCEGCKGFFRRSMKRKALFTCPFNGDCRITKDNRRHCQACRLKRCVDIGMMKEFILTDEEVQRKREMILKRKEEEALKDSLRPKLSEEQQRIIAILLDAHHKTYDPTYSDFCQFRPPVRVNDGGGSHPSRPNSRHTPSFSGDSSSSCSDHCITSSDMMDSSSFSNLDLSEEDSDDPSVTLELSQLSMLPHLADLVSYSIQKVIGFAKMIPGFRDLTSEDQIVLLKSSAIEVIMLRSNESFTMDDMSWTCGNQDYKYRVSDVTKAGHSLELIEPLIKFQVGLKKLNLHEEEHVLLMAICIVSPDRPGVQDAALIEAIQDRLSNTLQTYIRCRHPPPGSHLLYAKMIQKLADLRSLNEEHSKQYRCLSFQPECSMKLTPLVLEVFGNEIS
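Reagent solutions, kept cold and dark, are dispensed first; compounds are then pinned in at 23 nl, plates briefly spun, and incubated 2 h at ambient temperature. Inhibition of VDR–SRC2-3 peptide binding is read by fluorescence polarization.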
Tau FP inhib: qHTS for Inhibitors of Tau Fibril Formation, Fluorescence Polarization; K18 P301L tau heparin fibrillization, Alexa594 FP, 6 h; Potency, µM (titrated, usually from 57.7 µM), for inactives: top-dose activity, negative = inhibition, usual class: inhibitors; 0.39% of 280,000 active; AID 1468, 2008; further: nearly all actives have a fitted effect of over 55% in size
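Recombinant K18 P301L […], labeled with Alexa 594 at 0.24 uM over 15 uM unlabeled; heparin inducer 20 uM final; 37 C, 6 hr; FP endpoint.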
Tau ThT inhib: qHTS for Inhibitors of Tau Fibril Formation, Thioflavin T Binding; 2.1% of 270,000 active; Microtubule-associated protein tau (Homo sapiens), P10636; recombinant tau K18 P301L (four-repeat tau fragment), heparin-induced fibrillization, ThT fluorescence; Potency, µM (titrated, usually from 57.4 µM), for the others: at the top dose activity, negative = inhibition, hits mostly inhibitors; AID 1460, 2008; further: nearly all actives have a fitted effect of over 55% in size
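Heparin-induced (20 uM) aggregation of recombinant human K18 P301L tau, 15 uM unlabeled with 0.24 uM labeled, pH 7 acetate buffer, 6 hr at 37 C with compound. Fibrils quantified by 30 uM ThT fluorescence after 1 hr ambient incubation.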
Sfp PPTase inh: qHTS Assay for Inhibitors of Bacillus subtilis Sfp phosphopantetheinyl transferase (PPTase); Biochemical Sfp PPTase activity, qHTS; 4'-phosphopantetheinyl transferase ffp (Bacillus subtilis), Q9F4F7; Potency, µM, for the others: largest response in the series, negative = inhibition, most hits filed as inhibitors; 3.5% of 310,000 active;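 further: the enzyme is Sfp with the accession as filed and its product quenches rhodamine fluorescence; 0% = enzyme reaction without inhibitor and -100% = no enzyme wells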
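Reaction rates are the 30-min fluorescence difference (ex 525, em 598 nm) in wells containing 15 nM Sfp, 5 uM rhodamine-CoA and 12.5 uM BHQ-2-YbbR at pH 7.6 with 10 mM MgCl2.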
An asterisk follows results filed as active; u = inconclusive; x = not tested or not shown; [ ] = remark or other dose. The call rests on the fitted dose curve; in most records, active means well fitted curve in the direction sought with a large enough effect; inconclusive means small, poorly fitted or top-dose-only effect, or another doubt; inactive means no such curve, though single readings can be large; an effect the other way counts as inactive or inconclusive. Unless noted, on the % scale 0 is the no-effect control and ±100 the full control effect; potency means the concentration at half of the fitted maximal effect.

SMILES	PLK1 PBD inh	Tau fluor cs	VDR inhibitor	Tau FP inhib	Tau ThT inhib	Sfp PPTase inh
FC(F)(F)Oc1ccc(NC(=S)NCCCN2CCOCC2)cc1	11.9µM*	-6.8%	-7.4%	-1.0%	-2.4%	56.2µM*
Cn1c(SCC(=O)NC2CC2)nnc1-c1ccco1	-5.5%	4.6%	6.5%	-3.2%	3.7%	-0.3%
COC(=O)c1ccc(CSCc2ccc(C#N)cc2)cc1	x	x	x	x	x	-9.3%
Cc1cnc(C(=O)Nc2cccc3ncccc23)cn1	-3.4%	-2.0%	-8.4%	-4.6%	-8.9%	-8.3%
CCCCN(CC)CCNc1ncnc2onc(-c3ccc(Cl)cc3)c12	x	-10.0%	-5.8%	2.5%	-1.0%	x
Cc1cccc(C)c1NC(=O)C(c1ccccc1)N1CCC1=O (stereo not given)	16.8µM*	4.2%	u	-0.9%	-2.0%	13.8%
O=C(c1cn(-c2ccccc2)nc1-c1cccnc1)N1CCN(S(=O)(=O)c2ccc(Cl)cc2)CC1	4.4%	x	-16.9%	x	x	x
O=C(C=C(C(=O)c1ccccc1)c1ccccc1)c1ccccc1	-11.5%	x	-5.3%	x	x	x
CC(=O)O[C@@H]1C[C@H]2C(C)(C)C(=O)C=C[C@]2(C)[C@H]2CC[C@@]3(C)[C@H](c4ccoc4)OC(=O)[C@H]4O[C@]43[C@@]21C	-12.0%	-7.4%	-26.5%	-1.5%	u	-6.5%
CCN(CC)C(=O)C1CCCN(C(=O)Nc2ccc3nsnc3c2)C1 (stereo not given)	-23.7%	-20.4%	3.4%	u	14.1µM*	-12.4%
COc1ccc(NS(=O)(=O)c2ccc(N3CCOCC3)c(N)c2)cc1	2.6%	x	17.8%	x	x	x
Cc1ccc(OCCn2cc(/C=C3\C(=O)NN(c4ccccc4)C3=O)c3ccccc32)cc1	-6.6%	u	-5.9%	u	7.08µM*	u
CCCCn1c(CNC(=O)C23CC4CC(CC(C4)C2)C3)nnc1SCC(=O)Nc1ccc(F)cc1	x	u	-6.7%	-4.8%	-2.3%	x
Cc1n[nH]c(=O)nc1N/N=C/c1ccc(O)c([N+](=O)[O-])c1	-12.8%	-4.7%	-13.5%	8.7%	u	56.2µM*
Cc1nnc(NC(=O)c2ccccc2)s1	x	1.7%	-15.8%	-6.1%	2.6%	x
Cc1nn(CC(=O)Nc2ccccc2C(F)(F)F)c(=O)c2cccn12	-2.5%	-26.5%	-16.2%	u	u	13.2%
CS(=O)(=O)c1ccc2nc(N)sc2c1	-14.8%	-8.5%	-7.5%	-6.6%	-12.3%	3.6%
C=C(C)COc1ccc(-c2[nH]ncc2-c2ccc(OC)cc2)c(O)c1	0.3%	11.2µM*[quencher]	5.6%	u	-14.9%	1.1%
COC(=O)C1=C(C(=O)OC)[C@@H]2N(C)c3ccccc3[C@@]23C[C@@H](C(=O)OC)N(C(=O)CC(C)C)C3=N1	5.9%	-22.0%[11.6 µM]	-23.2%	-2.8%[11.6 µM]	-11.3%[11.5 µM]	u
Nc1sccc1C(=O)c1ccccc1	-10.8%	-16.2%	-15.3%	2.2%	-16.2%	28.2µM*
Cc1ccc(NC(=O)C2CC(=O)Nc3ncnn32)cc1Cl (stereo not given)	26.7µM*	0.0%	-16.7%	-2.3%	6.2%	-0.1%
O=C(CCc1ccccc1)NNC(=S)NC(=O)c1ccc(Cl)cc1	-26.8%	-8.3%	-6.5%	1.9%	-19.6%	50.1µM*
CN(c1cccc(NC(=O)c2ccc(N(C)S(=O)(=O)c3ccccc3)cc2)c1)S(C)(=O)=O	11.9µM*	-20.0%	u	-11.5%	-5.2%	17.2%
Cc1cc(C)c2[nH]c(C(=O)Nc3ccc(F)cc3Br)cc2c1	-21.3%	x	-9.7%	x	x	-15.3%
CCOC(=O)[C@]12CCCC=C1N(Cc1ccco1)C(=O)[C@H](CC(=O)NCCC(C)C)C2	-5.8%	x	x	x	x	x
